Among the data in PubChem BioAssay AID651702 (NMMLSC, 2012) are inhibition values, retold here.

For orientation: inhibition means the drop in the measured response relative to a control, in per cent.

Among all 360,000 compounds or so, about 2,400 (0.67%) were called active.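 How the source made its calls: active means inhibition above about 55% (limit read from the data); inconclusive means no clear call, values can overlap the other calls; inactive means the rest.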 This excerpt belongs to a sample that is enriched for actives.

The test can be described thus: LAMP-1 surface exposure blockers, TALL-104 cells – cell-based, flow cytometry, MLPCN library, primary screen (AID 651702). The following applies: TALL-104 LAMP-1 surface exposure, at 10 µM, hits give high values, cells stimulated with thapsigargin and PMA. (In flow cytometry, cells or beads pass a laser one at a time.)
As to `COc1ccc(NC(=O)C2=CC(c3ccc(OC)c(OC)c3)=NS(=O)(=O)N2C)cc1`, the inhibition was -5.8% (inactive). Regarding `COc1ccccc1N1CCN(c2ccc([N+](=O)[O-])nc2)CC1`, the inhibition was -3.5% (inactive). On to `CC1CCN(c2ccc([N+](=O)[O-])cc2C(N)=O)CC1`, for which the inhibition is 60.4% (active). The same measure for `CCc1ccc(NC(=O)CS(=O)CC(=O)NCCCc2ccccc2)cc1` (stereo not drawn): -1.4% (inactive); for `COc1ccc(CN2CCN(Cc3cn(C)nc3-c3ccccc3)CC2CCO)c(C)c1C` (stereo not drawn): 4.6% (inactive); for `Cc1cccc(C)c1NC(=O)C(Cl)C(=O)c1ccccc1` (stereo not drawn): 72.7% (active). For `O=C(c1n[nH]c2c1CCC2)N1CCCC(Nc2cccc(F)c2)C1` (stereo not drawn), the inhibition was -7.9% (inactive). Regarding `COc1ccccc1NS(=O)(=O)c1ccc(C)c(C(=O)NCC(c2ccco2)N(C)C)c1` (stereo not drawn), the inhibition was 3.6% (inactive). Consider `CCCCn1c(-c2cccc(C)c2)nc2cc3[nH]c(=O)c(C(C)C)nc3cc21`, for which the inhibition was 7.2% (inactive). Turning to `O=C(CC(CC(=O)c1ccccc1)c1ccco1)c1ccccc1`, the inhibition is 4.2% (inactive). The same measure for `Cn1c(=O)c([N+](=O)[O-])c(Oc2ccccc2)c2ccccc21`: -0.7% (inactive); for `CC1CCCN(CC(=O)Nc2cc(Cl)ccc2Oc2ccccc2)C1` (stereo not drawn): 96.4% (active). Then `NS(=O)(=O)c1cc(Cl)c(Cl)c(S(N)(=O)=O)c1`, with 0.8% (inactive); and `O=C(CSc1ccccc1)Nc1nnc(/C=C/c2ccccc2)s1`, with -0.2% (inactive); and `CCOC(=O)CCCNC(=O)CN1C(=O)NC(CCc2ccccc2)C1=O` (stereo not drawn), with -0.3% (inactive). Take `Cc1cc2oc(=O)cc(CN(C)Cc3ccc(OC(F)F)cc3)c2cc1Cl`: the inhibition was 76.8% (active).

`CCc1ccc(C2N3CC4([N+](=O)[O-])CN2CC([N+](=O)[O-])(C3)C4(C)C)cc1` (stereo not drawn): the inhibition was -2% (inactive). Then `COc1ccc(-c2[nH]ncc2CN(C)Cc2c(C)n[nH]c2C)c(OC)c1`, with -1.2% (inactive); and `Cc1ccc(Nc2cc(=O)n(C3CCCCC3)c(=O)[nH]2)cc1C`, with -1.1% (inactive); and `CC1CCCCC1NC(=O)Cn1c(=O)cnc2ccccc21` (stereo not drawn), with 25.2% (inactive). `COc1cc(NC(=O)C2CC(c3ccccc3O)=NO2)c(OC)cc1Cl` (stereo not drawn): the inhibition is -9.5% (inactive).

With `C=CCn1c(SCC(=O)/C(C#N)=C(\C)N)nc2sc(C)c(C)c2c1=O`, the inhibition was -1.8% (inactive).

As to `CC(=O)c1cnc(SCC(=O)O)nc1C`, the inhibition was -1% (inactive). The same measure for `O=C(CC(n1cncn1)C(Cl)(Cl)Cl)c1ccc([N+](=O)[O-])cc1` (stereo not drawn): 67.9% (active); for `COc1cccc(NC(=O)C2CCCN2C(=O)OCc2ccccc2)c1` (stereo not drawn): -0.8% (inactive). Then `CC(C)CCN1CCN=C1N(C)C`, with -1.5% (inactive); and `O=C(Cn1ncc2c3ccccc3n(Cc3ccccc3)c2c1=O)NCCCN1CCOCC1`, with 0.7% (inactive); and `COc1cccc(CNc2nc(NCc3cccs3)nc3ccsc23)c1`, with 21% (inactive). With `COc1ccccc1N1CCN(c2nc(C)cc(=O)[nH]2)CC1`, the inhibition was 0.2% (inactive). The same measure for `NS(=O)(=O)c1ccc(CCNC(=O)CCCn2c(SCC(=O)N3CCCC3)nc3ccsc3c2=O)cc1`: -2.5% (inactive). The same measure for `CCOc1ccc(CCNC(=O)C2CCN(c3ccc(N4CCOCC4)nn3)CC2)cc1OCC`: -0.7% (inactive); for `C#CCN1CC(C)/C(=N/O)CC1C` (stereo not drawn): 0.9% (inactive). Then `O=S(=O)(N/N=C\c1cccn1-c1ccccc1)c1ccc2ccccc2c1`, with -0.4% (inactive); and `CC(C)c1ccccc1OCC(O)CN(CC(O)COc1cccc2ccccc12)C(C)C` (stereo not drawn), with 73.4% (active). Consider `COc1ccc(NC(=O)Cn2ncn3c(cc4ccccc43)c2=O)c(OC)c1OC`, for which the inhibition is -1.7% (inactive). Then `O=S(=O)(Nc1ccc(O)c2ccccc12)c1ccc(OC(F)(F)F)cc1`, with 60.2% (active); and `O=C(CSc1nnc(-c2ccoc2)o1)N1CCOCC1`, with -6.6% (inactive). Take `COc1cccc(OC)c1C(=O)N1CCN(Cc2ccccc2F)CC1`: the inhibition was 0.4% (inactive). The same measure for `O=C(NCc1cccs1)c1ccc(Br)o1`: -0.6% (inactive). In the case of `Cc1c(/C=N\NC(=O)c2cc3ccccc3o2)c2ccccc2n1C`, the inhibition was 65.6% (active).

With `OCCn1c(-c2ccccc2)csc1=Nc1ccccc1`, the inhibition was -1.3% (inactive).

As for `O=c1cc(CO)oc(C(Nc2cccc(C(F)(F)F)c2)c2ccccn2)c1O` (stereo not drawn), the inhibition is 1.7% (inactive). Then `CCOc1ccc(Cl)cc1-c1cc(C(=O)NCc2cccs2)[nH]n1`, with 66.5% (active). For `Cc1noc(C)c1COC(=O)Cn1c(C)nc2ccccc21`, the inhibition was -0.2% (inactive). As to `O=S(=O)(c1ccccc1)N(Cc1cccc(F)c1)c1ccccc1`, the inhibition was 65.4% (active). The same measure for `Cc1cccc(N2CCC(NCc3c(C(=O)N4CCCCC4)nc4c(C)cccn34)CC2)c1`: 60.5% (active).

As to `Nc1nc(SCc2ccc([N+](=O)[O-])cc2)c2ncn(C3OC(CO)C(O)C3O)c2n1` (stereo not drawn), the inhibition is -2.7% (inactive).

With `Cc1ccc(C)c(S(=O)(=O)N2CCN(c3ncnc4sccc34)CC2)c1`, the inhibition is -10.6% (inactive). For the molecule `COCCCn1c(SCC(=O)Nc2oc(C)c3c(C)n[nH]c(=O)c23)nc2sc3c(c2c1=O)CCC3`, the inhibition is -0.6% (inactive). Then `COCCn1c(C)cc(C(=O)COC(=O)/C=C/c2cccc(OC)c2)c1C`, with -3.8% (inactive). Then `CCc1ccc(-c2cc3c(=O)n(CC(=O)NCCCN4CCN(Cc5ccccc5)CC4)nc(C)n3n2)cc1`, with 57.5% (active). The same measure for `COc1ccccc1NC(=O)C(C)OC(=O)c1ccc(-n2cnnn2)cc1` (stereo not drawn): 2.1% (inactive); for `Oc1ccc2ccccc2c1N=Nc1nccs1`: 61.9% (active). As to `CCCCC[C@H](C)N1C[C@@H](COCc2ccccc2)Oc2cc(N3CCC[C@@H]3CO)ccc2S1(=O)=O`, the inhibition was 0.2% (inactive). As for `COc1ccc(S(=O)(=O)N2CCN(CC(=O)N3CCOCC3)CC2)cc1OC`, the inhibition is -0.5% (inactive).

Take `Cc1nn(CC(=O)NCCc2ccccc2)c(=O)c2cc3occc3n12`: the inhibition is -1.6% (inactive). With `Cc1cccc(Nc2nnc(SCC(=O)c3c(N)n(C4CC4)c(=O)[nH]c3=O)s2)c1C`, the inhibition is 0.1% (inactive). In the case of `O=S(=O)(NC1CC1)c1ccc(F)c(F)c1`, the inhibition was -10.9% (inactive).

As for `CC(=O)Nc1ccc(NC(=O)CN2CCCC(C)C2)c(Cl)c1` (stereo not drawn), the inhibition is 1.3% (inactive).

As to `CC(=O)N1CCc2cc(S(=O)(=O)Nc3ccccc3N3CCN(C)CC3)ccc21`, the inhibition is 3.6% (inactive). Then `COc1ccc(C)cc1Nc1n[n+](-c2ccccc2)c(-c2cccc(Cl)c2Cl)s1`, with 93.6% (active); and `Cc1ccc(C2(c3ccc(C)cc3)NC(=O)N(Cc3c(C)noc3C)C2=O)cc1`, with 4.4% (inactive). Then `Cc1nc(-c2ccc(Cl)cc2)sc1C1(C)CC(c2ccccc2F)=NO1` (stereo not drawn), with 5.5% (inactive); and `COc1ccc(C2CC(c3cccs3)=NN2C(=O)COC(=O)c2cc3ccccc3cc2O)cc1OC` (stereo not drawn), with -2.9% (inactive). Then `COC(=O)[C@H](Cc1ccccc1)NC(=O)[C@@H]1C[C@H]1[C@@H](NC(=O)OCc1ccccc1)c1ccccc1`, with 106% (active).

With `COc1ccc(C2(c3ccc(OC)cc3)NC(=O)N(CC(=O)Nc3cc(C)on3)C2=O)cc1`, the inhibition is 5.1% (inactive). Then `CN(C)CCNC(=O)c1ccc(-c2cn3c(-c4ccc(Oc5ccccc5)cc4)cnc3cn2)cc1`, with 57.2% (active); and `CCn1c(O)c2ccc(C(=O)N=NC(=O)c3cccnc3)cc2c1O`, with -0.4% (inactive). As to `COc1cccc(NC(=O)CSc2nccn(-c3ccc4c(c3)OCCO4)c2=O)c1`, the inhibition was -0.2% (inactive). The same measure for `COc1cccc(CNc2nc(C(F)(F)F)nc3ccccc23)c1`: 65.7% (active); for `C/C(=N\NC(=O)c1ccc(C)cc1)C1C(=O)c2ccccc2C1=O`: -2.2% (inactive).

With `Nc1ccn(CC(=O)N2CCN(c3ccccn3)CC2)c(=O)n1`, the inhibition was 6.5% (inactive). For `CCCCNC(=O)C[C@@H]1C[C@@]2(C(=O)OC)CC(C)(C)CC=C2N(Cc2ccco2)C1=O`, the inhibition is -4.4% (inactive).

`Nc1nnc(SCC(=O)OCc2ccc(Cl)c(Cl)c2)s1`: the inhibition is -1.6% (inactive). Then `O=C(O)C1CCN(c2ccc([N+](=O)[O-])cc2[N+](=O)[O-])CC1`, with -1.4% (inactive). The same measure for `COc1cccc(NC(=O)C2C(c3ccccc3)C2(Cl)Cl)c1` (stereo not drawn): 83.9% (active). As to `CCOC(=O)N1CCC(Nc2c(NCCN3CCN(c4cccc(Cl)c4)CC3)c(=O)c2=O)CC1`, the inhibition is 1.5% (inactive). The same measure for `COc1ccc(CCNCc2c(-c3ccccc3)n(C)c3ccccc23)cc1`: 90.8% (active); for `Cc1ccc2[nH]cc(CCNC(=O)C3CCCCC3)c2c1`: -2.8% (inactive). For `CCCCn1nnnc1C1(C)CCC(=O)N1Cc1ccc(OC)c(OC)c1` (stereo not drawn), the inhibition was -1.7% (inactive). The same measure for `O=C(CCc1nnc2ccc(NCc3ccccc3Cl)nn12)NCC1CCN(C2CCCC2)C1` (stereo not drawn): -2.5% (inactive); for `CC(C(=O)NCC1CCCCC1)N(C)Cc1cccc(Cl)c1` (stereo not drawn): 0.2% (inactive); for `N#Cc1ccc(C(C(=O)NCc2ccccc2)n2c(=O)c(-c3ccco3)nc3ccccc32)cc1` (stereo not drawn): 1.3% (inactive).

As for `C#CCOc1ccc(/C=C2/C(=O)ON=C2C)cc1OCC`, the inhibition is -12.5% (inactive). With `COc1cc(/C=C2/C(=O)ON=C2C)ccc1OCc1ccccc1F`, the inhibition is 60.6% (active). The same measure for `CC1CCc2c(nc3ncnn3c2Nc2ccc(OC(F)(F)F)cc2)C1` (stereo not drawn): -1.5% (inactive). With `Cc1cccc(-c2nc3ccc(C(=O)NCCN4CCN(C)CC4)cc3nc2-c2cccc(C)c2)c1`, the inhibition was 57.4% (active). As to `CCOC(=O)C1=C(CN2CCc3ccccc32)NC(=O)NC1c1ccc(Cl)cc1` (stereo not drawn), the inhibition was -0.5% (inactive). The same measure for `COc1ccc(CCNC(=O)CN(c2ccccc2)S(C)(=O)=O)cc1`: 10.8% (inactive); for `NNC(=O)C1CC(O)CN1S(=O)(=O)c1ccc(Cl)cc1` (stereo not drawn): -0.1% (inactive); for `Cn1c(SCc2nc3ccccc3s2)nnc1-c1ccc2c(c1)OCO2`: -6.5% (inactive). Take `CN1C(C(=O)NCC2CC2)CC2Cn3c(nc4ccccc43)C21` (stereo not drawn): the inhibition is -1.8% (inactive). For `COc1ccc(C2OC(CCc3ccccc3)Cc3[nH]c(=S)[nH]c(=O)c32)cc1` (stereo not drawn), the inhibition was -3% (inactive). In the case of `Cc1c(NC(=O)c2cc(-c3ccc(Cl)s3)nc3ccccc23)c(=O)n(-c2ccccc2)n1C`, the inhibition was 8.8% (inactive). `Cc1oc(-c2ccccc2Cl)[n+]([O-])c1C`: the inhibition was 58.5% (active). Turning to `Cc1cc(C)n(CC(O)CN(c2ccccc2)S(=O)(=O)c2ccc3ccccc3c2)n1` (stereo not drawn), the inhibition is -1% (inactive). For the molecule `Cc1cccc(C)c1NC(=O)N1CC(C)OC(C)C1` (stereo not drawn), the inhibition was -0.4% (inactive).

Turning to `CC(CCc1ccc(O)cc1)NCc1ccc(Cl)cc1Cl` (stereo not drawn), the inhibition is 3.5% (inactive).
